In PubChem BioAssay (NCATS):
Inconclusive results are not listed. Activity calls are given as the source filed them. The call rests on the fitted dose curve; tested in HEK293 reporter line.

Assay: qHTS for Inhibitors of the Functional Ribonucleoprotein Complex (vRNP) of Lassa (LASV) Arenavirus: Viability assay - alamar blue signal for LASV Primary Screen (AID 1347083); further: nearly all actives have a fitted effect of over 80% in size
Conditions: cell viability, alamar blue fluorescence (LASV minigenome counter-screen); series mostly up to 57.5 µM; activity change, negative = reduced viability: at the top concentration
On the % scale 0 is the no-effect control and ±100 the full control effect; potency means the concentration at half of the fitted maximal effect.

Row | Structure (SMILES) | Potency | activity change, negative = reduced viability
1 | CCN(CC)CCCCNc1ncc2c(n1)N(C)C(=O)N(c1c(Cl)c(OC)cc(OC)c1Cl)C2 | 34.3 µM (active) | 
2 | N#CNC(=NCCCCCCOc1ccc(Cl)cc1)Nc1ccncc1 | 0.0097 µM (active) | 
3 | C[C@@]1(C2CCCC2)Cc2cc(OCC(=O)O)c(Cl)c(Cl)c2C1=O |  | -22.4% (inactive)
4 | Cn1cc(C2=C(c3ccc(Cl)cc3Cl)C(=O)NC2=O)c2ccccc21 |  | -17.4% (inactive)
5 | NC/C=C\C(=O)O |  | -2.37% (inactive)
6 | CCc1ccc(/C=C2/SC(=S)NC2=O)cc1 |  | -1.98% (inactive)
7 | CCCn1c(=O)c2[nH]c(-c3cnn(Cc4cccc(C(F)(F)F)c4)c3)nc2n(CC)c1=O |  | -38.4% (inactive)
8 | COC(=O)Nc1ccc(-c2nc(N3CCOCC3)c3cnn(C4CCN(Cc5cccnc5)CC4)c3n2)cc1 | 0.153 µM (active) | 
9 | CN1CCc2c(c3ccccc3n2Cc2ccc(C(=O)NO)cc2)C1 | 21.7 µM (active) | 
10 | Nn1nnc2ccccc21 |  | 6.42% (inactive)
11 | CNC(=O)c1c(F)cccc1Nc1nc(Nc2cc3c(cc2OC)CCN3C(=O)CN(C)C)nc2[nH]ccc12 |  | -36.4% (inactive)
12 | CCCCOP(=O)(O)OCCCC |  | 0.554% [at 115 µM] (inactive)
